{"source": "paper PMC7862700", "about": "“An all-to-all approach to the identification of sequence-specific readers for epigenetic DNA modifications on cytosine”", "test_in_all_cases": "DAPPL (digital affinity profiling via proximity ligation, sequencing); 10 mM Tris-HCl pH 7.5, 50 mM NaCl, 1 mM DTT, 4% glycerol, room temperature, 30 min; GST-TFs on glutathione beads, 16-mer random dsDNA library, 0.1% formaldehyde crosslink after washing; high values mean tight binding", "settings_in_all_cases": "protein: recombinant; tags: N-terminal GST; dsDNA, one strand shown", "key": {"FLI1": {"target": "T1, FLI1 (Homo sapiens, UniProt Q01543 1-452)", "T1 sequence": "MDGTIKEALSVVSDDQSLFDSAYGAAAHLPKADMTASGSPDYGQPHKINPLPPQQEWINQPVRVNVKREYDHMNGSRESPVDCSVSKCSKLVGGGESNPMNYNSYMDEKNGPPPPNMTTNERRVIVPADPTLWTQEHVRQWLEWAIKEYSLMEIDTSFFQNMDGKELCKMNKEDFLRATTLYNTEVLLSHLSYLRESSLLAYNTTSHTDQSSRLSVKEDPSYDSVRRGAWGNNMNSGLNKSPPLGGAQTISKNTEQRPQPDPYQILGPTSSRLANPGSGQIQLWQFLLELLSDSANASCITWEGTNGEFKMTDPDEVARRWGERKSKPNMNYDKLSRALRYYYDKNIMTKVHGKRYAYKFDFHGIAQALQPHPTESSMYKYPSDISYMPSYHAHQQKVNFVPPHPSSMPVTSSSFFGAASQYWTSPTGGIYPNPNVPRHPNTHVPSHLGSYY", "method_in_brief": "(§1)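 Each value of binding signal is a hexamer's read frequency for a factor divided by the same hexamer's frequency in the tag-only sample. Barcoded, bead-captured GST fusions of human transcription factors made in yeast were pooled with that sample and incubated with 200 nmole of a random double-stranded 16-mer DNA library in Tris/NaCl/DTT/glycerol buffer at room temperature for 30 min. Washing, 0.1% formaldehyde crosslinking, proximity ligation, PCR and Illumina NextSeq500 sequencing followed.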"}, "ELK1": {"target": "T2, ELK1 (Homo sapiens, UniProt P19419 1-428)", "T2 sequence": "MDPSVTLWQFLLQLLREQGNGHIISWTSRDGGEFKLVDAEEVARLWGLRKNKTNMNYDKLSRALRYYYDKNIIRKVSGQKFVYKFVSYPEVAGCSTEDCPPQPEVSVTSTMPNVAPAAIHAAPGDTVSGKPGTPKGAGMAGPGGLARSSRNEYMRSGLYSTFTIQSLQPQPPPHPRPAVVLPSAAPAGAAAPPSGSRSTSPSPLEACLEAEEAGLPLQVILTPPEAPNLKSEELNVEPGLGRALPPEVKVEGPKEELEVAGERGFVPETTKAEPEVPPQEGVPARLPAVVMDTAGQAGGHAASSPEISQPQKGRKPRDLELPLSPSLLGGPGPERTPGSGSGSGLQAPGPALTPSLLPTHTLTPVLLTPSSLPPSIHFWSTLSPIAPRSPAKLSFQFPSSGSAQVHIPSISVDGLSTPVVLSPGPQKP", "method_in_brief": "as §1"}, "GABPA": {"target": "T3, GABPA (Homo sapiens, UniProt Q06546 1-454)", "T3 sequence": "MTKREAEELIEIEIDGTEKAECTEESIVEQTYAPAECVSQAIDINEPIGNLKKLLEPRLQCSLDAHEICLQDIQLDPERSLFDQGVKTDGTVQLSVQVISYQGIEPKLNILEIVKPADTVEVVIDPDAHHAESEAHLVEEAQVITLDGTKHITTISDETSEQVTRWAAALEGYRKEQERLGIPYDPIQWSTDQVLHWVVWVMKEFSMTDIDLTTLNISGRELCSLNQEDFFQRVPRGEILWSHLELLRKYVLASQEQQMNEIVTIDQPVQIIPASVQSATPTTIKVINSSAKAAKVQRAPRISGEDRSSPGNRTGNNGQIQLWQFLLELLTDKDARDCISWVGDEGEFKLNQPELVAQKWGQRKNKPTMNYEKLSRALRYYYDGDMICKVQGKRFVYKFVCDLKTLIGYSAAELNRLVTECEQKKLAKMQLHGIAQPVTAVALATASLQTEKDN", "method_in_brief": "as §1"}, "ERG": {"target": "T4, ERG (Homo sapiens, UniProt P11308 1-479)", "T4 sequence": "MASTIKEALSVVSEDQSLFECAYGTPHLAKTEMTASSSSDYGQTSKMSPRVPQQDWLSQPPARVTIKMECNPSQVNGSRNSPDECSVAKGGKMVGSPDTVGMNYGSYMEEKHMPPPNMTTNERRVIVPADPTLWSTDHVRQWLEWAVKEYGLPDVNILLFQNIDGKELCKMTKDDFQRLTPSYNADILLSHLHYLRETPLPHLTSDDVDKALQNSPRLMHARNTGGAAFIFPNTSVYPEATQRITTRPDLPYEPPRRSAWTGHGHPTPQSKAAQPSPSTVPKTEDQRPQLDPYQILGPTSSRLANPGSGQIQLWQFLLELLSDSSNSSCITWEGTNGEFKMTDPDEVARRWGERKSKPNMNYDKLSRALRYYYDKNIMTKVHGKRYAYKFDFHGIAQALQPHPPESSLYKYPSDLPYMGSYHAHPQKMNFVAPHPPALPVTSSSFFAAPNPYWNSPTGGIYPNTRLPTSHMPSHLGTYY", "method_in_brief": "as §1"}, "ELF1": {"target": "ELF1 (Homo sapiens, UniProt P32519 1-619)", "sequence (P32519 whole entry)": "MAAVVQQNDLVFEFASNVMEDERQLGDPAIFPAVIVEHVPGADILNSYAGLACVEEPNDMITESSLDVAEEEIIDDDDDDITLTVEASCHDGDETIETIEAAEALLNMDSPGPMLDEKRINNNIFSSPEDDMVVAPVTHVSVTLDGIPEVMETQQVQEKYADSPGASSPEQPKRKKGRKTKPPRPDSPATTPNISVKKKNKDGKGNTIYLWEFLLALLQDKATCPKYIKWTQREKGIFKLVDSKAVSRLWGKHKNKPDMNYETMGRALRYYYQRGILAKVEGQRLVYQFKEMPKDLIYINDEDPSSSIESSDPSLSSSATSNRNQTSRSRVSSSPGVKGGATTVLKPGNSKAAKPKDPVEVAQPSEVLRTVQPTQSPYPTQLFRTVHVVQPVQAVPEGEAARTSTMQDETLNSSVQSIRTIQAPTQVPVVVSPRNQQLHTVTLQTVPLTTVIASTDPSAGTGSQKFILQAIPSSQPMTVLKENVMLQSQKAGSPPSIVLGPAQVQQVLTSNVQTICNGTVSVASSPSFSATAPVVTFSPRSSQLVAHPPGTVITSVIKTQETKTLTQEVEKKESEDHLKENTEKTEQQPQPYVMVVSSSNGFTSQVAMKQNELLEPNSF", "method_in_brief": "as §1"}, "EHF": {"target": "T5, EHF (Homo sapiens, UniProt Q9NZC4 1-300)", "T5 sequence": "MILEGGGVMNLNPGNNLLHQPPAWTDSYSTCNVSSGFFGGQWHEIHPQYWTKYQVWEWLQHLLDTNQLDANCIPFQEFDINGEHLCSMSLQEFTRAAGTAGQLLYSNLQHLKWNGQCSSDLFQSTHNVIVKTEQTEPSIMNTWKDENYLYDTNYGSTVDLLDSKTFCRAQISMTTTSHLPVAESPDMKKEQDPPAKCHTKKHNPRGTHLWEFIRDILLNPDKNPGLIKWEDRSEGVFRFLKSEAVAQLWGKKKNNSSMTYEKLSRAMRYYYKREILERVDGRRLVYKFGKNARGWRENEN", "method_in_brief": "as §1"}, "SPI1": {"target": "SPI1 (Homo sapiens, UniProt P17947 1-270)", "method_in_brief": "as §1"}, "SPIB": {"target": "SPIB (Homo sapiens, UniProt Q01892 1-262)", "sequence (Q01892 whole entry)": "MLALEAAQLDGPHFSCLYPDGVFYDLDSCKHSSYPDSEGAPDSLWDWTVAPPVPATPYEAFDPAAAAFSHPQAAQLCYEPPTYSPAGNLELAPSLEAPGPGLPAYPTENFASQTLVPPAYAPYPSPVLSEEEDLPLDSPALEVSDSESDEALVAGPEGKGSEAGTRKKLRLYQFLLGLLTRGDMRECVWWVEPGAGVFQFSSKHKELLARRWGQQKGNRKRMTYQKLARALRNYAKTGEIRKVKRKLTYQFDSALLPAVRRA", "method_in_brief": "as §1"}, "ELK3": {"target": "T6, ELK3 (Homo sapiens, UniProt P41970 1-407)", "T6 sequence": "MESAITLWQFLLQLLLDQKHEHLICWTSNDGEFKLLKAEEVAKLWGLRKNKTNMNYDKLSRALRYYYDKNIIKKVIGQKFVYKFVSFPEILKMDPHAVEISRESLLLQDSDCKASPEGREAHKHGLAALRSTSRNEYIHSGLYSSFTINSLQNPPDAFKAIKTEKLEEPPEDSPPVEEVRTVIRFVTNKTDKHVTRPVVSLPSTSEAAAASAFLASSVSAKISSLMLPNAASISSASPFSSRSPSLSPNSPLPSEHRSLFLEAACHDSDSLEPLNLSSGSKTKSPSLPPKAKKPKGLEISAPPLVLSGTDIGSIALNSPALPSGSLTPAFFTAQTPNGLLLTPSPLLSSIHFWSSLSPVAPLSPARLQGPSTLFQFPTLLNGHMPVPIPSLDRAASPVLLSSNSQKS", "method_in_brief": "as §1"}}}
{"sequence": "TGCTAC", "values": [{"measurement": "binding signal", "setting": "FLI1", "result": "1.35 fold enrichment (6-mer frequency, TF over GST control)"}, {"measurement": "binding signal", "setting": "ELK1", "result": "1.26 fold enrichment (6-mer frequency, TF over GST control)"}, {"measurement": "binding signal", "setting": "GABPA", "result": "1.24 fold enrichment (6-mer frequency, TF over GST control)"}, {"measurement": "binding signal", "setting": "ERG", "result": "1.27 fold enrichment (6-mer frequency, TF over GST control)"}, {"measurement": "binding signal", "setting": "ELF1", "result": "1.25 fold enrichment (6-mer frequency, TF over GST control)"}, {"measurement": "binding signal", "setting": "EHF", "result": "1.23 fold enrichment (6-mer frequency, TF over GST control)"}, {"measurement": "binding signal", "setting": "SPI1", "result": "1.29 fold enrichment (6-mer frequency, TF over GST control)"}, {"measurement": "binding signal", "setting": "SPIB", "result": "1.25 fold enrichment (6-mer frequency, TF over GST control)"}, {"measurement": "binding signal", "setting": "ELK3", "result": "1.26 fold enrichment (6-mer frequency, TF over GST control)"}]}
